What all share (assay): DAPPL (digital affinity profiling via proximity ligation, sequencing); 10 mM Tris-HCl pH 7.5, 50 mM NaCl, 1 mM DTT, 4% glycerol, room temperature, 30 min; GST-TFs on glutathione beads, 16-mer random dsDNA library, 0.1% formaldehyde crosslink after washing; high values mean tight binding
In one experiment the target is T1, FEV (Homo sapiens, UniProt Q99581 1-238).
T1 sequence: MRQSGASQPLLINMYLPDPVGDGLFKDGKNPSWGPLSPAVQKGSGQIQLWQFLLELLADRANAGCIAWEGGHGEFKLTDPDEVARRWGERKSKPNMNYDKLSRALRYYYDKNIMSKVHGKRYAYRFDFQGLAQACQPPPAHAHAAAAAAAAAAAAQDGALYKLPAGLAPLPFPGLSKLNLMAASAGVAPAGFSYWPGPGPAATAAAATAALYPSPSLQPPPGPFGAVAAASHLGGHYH
To be noted: protein: recombinant; tags: N-terminal GST; dsDNA, one strand shown. The essentials: (§1)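 A tag-only sample was pooled with DNA-barcoded human transcription factors that had been expressed in yeast as GST fusions and captured on glutathione beads. The pools were incubated for 30 min at room temperature with 200 nmole of a random double-stranded 16-mer DNA library in Tris/NaCl/DTT/glycerol buffer, then washed, crosslinked with 0.1% formaldehyde, proximity-ligated (BsaI/T4 ligase, 1 h, 37 °C), PCR-amplified and sequenced on an Illumina NextSeq500. Binding signal is each hexamer's read frequency for a factor divided by its frequency for the tag-only sample.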

A further experiment addresses ETV5 (Homo sapiens, UniProt P41161 1-510). To be noted: protein: recombinant; tags: N-terminal GST; dsDNA, one strand shown. The essentials: as §1
The next experiment addresses HSF1 (Homo sapiens, UniProt Q00613 1-529). To be noted: protein: recombinant; tags: N-terminal GST; chain copies: 3; dsDNA, one strand shown. The essentials:
as §1

Another experiment deals with T2, SPIC (Homo sapiens, UniProt Q8N5J4 1-248).
T2 sequence: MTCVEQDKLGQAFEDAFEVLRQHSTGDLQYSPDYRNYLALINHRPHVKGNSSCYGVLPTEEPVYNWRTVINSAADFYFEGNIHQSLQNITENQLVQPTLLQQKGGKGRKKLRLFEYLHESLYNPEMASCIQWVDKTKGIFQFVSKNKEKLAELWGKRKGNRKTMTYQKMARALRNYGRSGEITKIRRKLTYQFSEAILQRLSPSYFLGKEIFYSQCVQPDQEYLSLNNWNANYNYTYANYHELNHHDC
Conditions: protein: recombinant; tags: N-terminal GST; dsDNA, one strand shown. The essentials:
as §1

A further experiment concerns the target ELF4 (Homo sapiens, UniProt Q99607 1-663). Conditions: protein: recombinant; tags: N-terminal GST; dsDNA, one strand shown. In short, it runs like this: as §1
A further experiment concerns the target T3, ELK4 (Homo sapiens, UniProt P28324-2 1-405).
T3 sequence: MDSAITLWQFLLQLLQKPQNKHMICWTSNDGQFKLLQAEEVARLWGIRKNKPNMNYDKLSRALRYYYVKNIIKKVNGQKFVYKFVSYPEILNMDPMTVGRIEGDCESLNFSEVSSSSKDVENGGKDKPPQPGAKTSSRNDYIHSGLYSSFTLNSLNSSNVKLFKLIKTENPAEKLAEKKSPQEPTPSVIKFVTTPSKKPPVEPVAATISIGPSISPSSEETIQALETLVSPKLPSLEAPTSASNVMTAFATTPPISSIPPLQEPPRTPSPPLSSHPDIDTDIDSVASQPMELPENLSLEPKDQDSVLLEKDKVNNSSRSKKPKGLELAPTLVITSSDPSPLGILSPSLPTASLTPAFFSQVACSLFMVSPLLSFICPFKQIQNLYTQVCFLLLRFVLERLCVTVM
To be noted: protein: recombinant; tags: N-terminal GST; dsDNA, one strand shown. In short, it runs like this:
as §1

The next experiment concerns the target T4, ETV2 (Homo sapiens, UniProt O00321 1-342).
T4 sequence: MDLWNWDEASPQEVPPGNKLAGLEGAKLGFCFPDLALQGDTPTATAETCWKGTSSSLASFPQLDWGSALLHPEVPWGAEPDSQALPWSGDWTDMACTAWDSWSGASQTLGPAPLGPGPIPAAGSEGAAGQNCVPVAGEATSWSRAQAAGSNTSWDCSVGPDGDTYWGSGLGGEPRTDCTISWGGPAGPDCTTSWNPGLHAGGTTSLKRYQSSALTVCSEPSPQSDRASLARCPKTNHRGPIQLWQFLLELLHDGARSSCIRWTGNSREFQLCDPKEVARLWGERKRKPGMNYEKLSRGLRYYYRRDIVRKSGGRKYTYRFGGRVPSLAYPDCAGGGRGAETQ
To be noted: protein: recombinant; tags: N-terminal GST; dsDNA, one strand shown. In short, it runs like this: as §1

A further experiment addresses T5, ELF3 (Homo sapiens, UniProt P78545 1-371).
T5 sequence: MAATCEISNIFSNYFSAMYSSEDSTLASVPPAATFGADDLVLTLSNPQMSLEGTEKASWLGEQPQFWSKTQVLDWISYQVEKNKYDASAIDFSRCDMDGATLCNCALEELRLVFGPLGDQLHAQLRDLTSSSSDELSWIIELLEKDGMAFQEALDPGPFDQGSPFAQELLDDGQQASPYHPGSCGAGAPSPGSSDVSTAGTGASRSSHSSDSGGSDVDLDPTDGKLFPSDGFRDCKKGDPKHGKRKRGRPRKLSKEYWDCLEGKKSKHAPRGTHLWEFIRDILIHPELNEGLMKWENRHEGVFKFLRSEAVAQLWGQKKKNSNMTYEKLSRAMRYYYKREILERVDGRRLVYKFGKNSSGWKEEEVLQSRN
Conditions: protein: recombinant; tags: N-terminal GST; dsDNA, one strand shown. In short, it runs like this: as §1

The next experiment deals with CRX (Homo sapiens, UniProt O43186 1-299). Conditions: protein: recombinant; tags: N-terminal GST; dsDNA, one strand shown. In short, it runs like this: as §1
CRX, sequence (O43186 whole entry): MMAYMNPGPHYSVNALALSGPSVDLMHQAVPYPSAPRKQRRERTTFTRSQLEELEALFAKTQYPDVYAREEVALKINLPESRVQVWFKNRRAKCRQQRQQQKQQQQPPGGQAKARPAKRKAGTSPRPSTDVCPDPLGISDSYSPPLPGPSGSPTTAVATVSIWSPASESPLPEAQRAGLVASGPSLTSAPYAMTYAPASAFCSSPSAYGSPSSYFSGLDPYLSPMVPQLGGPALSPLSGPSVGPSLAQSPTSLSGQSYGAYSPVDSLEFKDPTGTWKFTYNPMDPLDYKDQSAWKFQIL
In a further experiment the target is ETV1 (Homo sapiens, UniProt P50549 1-477). To be noted: protein: recombinant; tags: N-terminal GST; dsDNA, one strand shown. The essentials: as §1
ETV1, sequence (P50549 whole entry): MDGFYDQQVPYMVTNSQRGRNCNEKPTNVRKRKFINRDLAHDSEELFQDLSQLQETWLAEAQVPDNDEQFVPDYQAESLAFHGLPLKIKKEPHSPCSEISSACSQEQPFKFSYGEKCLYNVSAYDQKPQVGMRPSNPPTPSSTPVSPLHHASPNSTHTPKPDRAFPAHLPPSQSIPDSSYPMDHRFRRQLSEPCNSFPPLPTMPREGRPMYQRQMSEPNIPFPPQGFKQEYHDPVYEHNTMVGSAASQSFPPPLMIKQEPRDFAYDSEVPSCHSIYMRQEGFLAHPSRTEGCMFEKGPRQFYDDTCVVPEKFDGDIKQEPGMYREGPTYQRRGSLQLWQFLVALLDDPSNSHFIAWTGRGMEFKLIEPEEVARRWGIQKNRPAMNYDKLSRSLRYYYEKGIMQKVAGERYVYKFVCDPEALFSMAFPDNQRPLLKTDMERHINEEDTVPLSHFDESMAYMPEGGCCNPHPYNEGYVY
For another experiment, the target named is T6, ERF (Homo sapiens, UniProt P50548 1-548).
T6 sequence: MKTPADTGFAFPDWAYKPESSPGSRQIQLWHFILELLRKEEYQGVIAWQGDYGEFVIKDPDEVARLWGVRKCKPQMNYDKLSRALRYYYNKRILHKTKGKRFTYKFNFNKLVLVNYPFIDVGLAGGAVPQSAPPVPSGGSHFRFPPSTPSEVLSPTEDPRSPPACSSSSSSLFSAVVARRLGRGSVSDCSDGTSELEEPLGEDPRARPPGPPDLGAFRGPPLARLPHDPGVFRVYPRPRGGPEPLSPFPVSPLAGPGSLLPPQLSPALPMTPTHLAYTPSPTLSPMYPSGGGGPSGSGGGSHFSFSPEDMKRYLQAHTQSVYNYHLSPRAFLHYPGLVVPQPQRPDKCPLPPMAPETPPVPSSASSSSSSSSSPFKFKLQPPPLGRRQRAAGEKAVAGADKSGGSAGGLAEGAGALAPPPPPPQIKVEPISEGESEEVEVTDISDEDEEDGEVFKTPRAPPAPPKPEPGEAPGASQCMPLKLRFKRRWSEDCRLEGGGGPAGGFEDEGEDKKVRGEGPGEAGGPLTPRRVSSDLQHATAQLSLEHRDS
Conditions: protein: recombinant; tags: N-terminal GST; dsDNA, one strand shown. In short, it runs like this:
as §1

The target of a further experiment is T7, ETV3L (Homo sapiens, UniProt Q6ZN32 1-361).
T7 sequence: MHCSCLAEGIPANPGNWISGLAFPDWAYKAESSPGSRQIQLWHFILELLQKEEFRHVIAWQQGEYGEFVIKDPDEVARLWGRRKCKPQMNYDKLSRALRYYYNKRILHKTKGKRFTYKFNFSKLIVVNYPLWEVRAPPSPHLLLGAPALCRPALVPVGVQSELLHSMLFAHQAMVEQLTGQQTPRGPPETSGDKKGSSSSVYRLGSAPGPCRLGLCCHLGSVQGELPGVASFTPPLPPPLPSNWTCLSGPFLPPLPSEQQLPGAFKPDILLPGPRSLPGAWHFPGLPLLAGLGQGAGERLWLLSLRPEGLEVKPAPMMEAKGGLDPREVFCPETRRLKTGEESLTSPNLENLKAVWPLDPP
To be noted: protein: recombinant; tags: N-terminal GST; dsDNA, one strand shown. The essentials:
as §1

For a further experiment, the target named is T8, ETS2 (Homo sapiens, UniProt P15036 1-469).
T8 sequence: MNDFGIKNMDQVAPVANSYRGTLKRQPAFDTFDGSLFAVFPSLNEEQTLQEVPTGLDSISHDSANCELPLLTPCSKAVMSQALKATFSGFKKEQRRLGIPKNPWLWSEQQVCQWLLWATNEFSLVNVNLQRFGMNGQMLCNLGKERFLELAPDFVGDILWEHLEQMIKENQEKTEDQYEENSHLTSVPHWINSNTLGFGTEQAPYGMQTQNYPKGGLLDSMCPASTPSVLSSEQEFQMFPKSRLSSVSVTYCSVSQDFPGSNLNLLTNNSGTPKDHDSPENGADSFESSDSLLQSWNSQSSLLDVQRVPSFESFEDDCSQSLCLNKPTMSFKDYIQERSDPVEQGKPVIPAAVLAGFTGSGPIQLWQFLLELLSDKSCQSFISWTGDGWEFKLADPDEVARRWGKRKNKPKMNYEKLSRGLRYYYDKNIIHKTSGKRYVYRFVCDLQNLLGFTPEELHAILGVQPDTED
To be noted: protein: recombinant; tags: N-terminal GST; dsDNA, one strand shown. In short, it runs like this:
as §1

The next experiment has as its target T9, SPDEF (Homo sapiens, UniProt O95238 1-335).
T9 sequence: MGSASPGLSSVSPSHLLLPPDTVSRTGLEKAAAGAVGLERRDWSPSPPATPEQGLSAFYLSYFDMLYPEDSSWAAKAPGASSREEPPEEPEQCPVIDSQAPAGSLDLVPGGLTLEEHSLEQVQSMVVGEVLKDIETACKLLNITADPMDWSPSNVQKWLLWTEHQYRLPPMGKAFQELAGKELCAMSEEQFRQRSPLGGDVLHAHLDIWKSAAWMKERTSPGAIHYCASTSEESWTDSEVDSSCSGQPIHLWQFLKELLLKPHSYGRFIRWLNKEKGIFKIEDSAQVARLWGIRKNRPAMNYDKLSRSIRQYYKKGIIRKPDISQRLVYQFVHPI
Conditions: protein: recombinant; tags: N-terminal GST; dsDNA, one strand shown. The essentials: as §1

In another experiment the target is T10, ETV7 (Homo sapiens, UniProt Q9Y603 1-341).
T10 sequence: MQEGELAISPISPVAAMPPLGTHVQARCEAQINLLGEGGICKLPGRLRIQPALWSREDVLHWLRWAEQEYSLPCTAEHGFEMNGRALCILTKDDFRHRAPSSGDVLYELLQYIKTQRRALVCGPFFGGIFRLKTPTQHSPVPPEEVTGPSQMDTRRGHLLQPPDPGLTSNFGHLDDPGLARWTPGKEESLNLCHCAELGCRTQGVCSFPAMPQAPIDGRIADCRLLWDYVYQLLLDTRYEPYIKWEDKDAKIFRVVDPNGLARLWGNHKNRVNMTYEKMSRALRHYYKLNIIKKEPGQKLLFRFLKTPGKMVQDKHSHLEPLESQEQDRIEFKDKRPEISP
Conditions: protein: recombinant; tags: N-terminal GST; dsDNA, one strand shown. In short, it runs like this:
as §1

A further experiment has as its target T11, ELF5 (Homo sapiens, UniProt Q9UKW6-2 1-255).
T11 sequence: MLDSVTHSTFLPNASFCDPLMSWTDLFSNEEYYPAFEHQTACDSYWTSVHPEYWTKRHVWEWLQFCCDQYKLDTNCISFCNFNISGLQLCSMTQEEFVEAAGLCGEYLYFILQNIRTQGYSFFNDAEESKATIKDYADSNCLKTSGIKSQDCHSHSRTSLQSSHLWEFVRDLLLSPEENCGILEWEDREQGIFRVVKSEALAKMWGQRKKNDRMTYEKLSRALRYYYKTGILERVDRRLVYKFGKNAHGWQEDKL
To be noted: protein: recombinant; tags: N-terminal GST; dsDNA, one strand shown. In short, it runs like this:
as §1

A further experiment has as its target T12, ETV3 (Homo sapiens, UniProt P41162-2 1-143).
T12 sequence: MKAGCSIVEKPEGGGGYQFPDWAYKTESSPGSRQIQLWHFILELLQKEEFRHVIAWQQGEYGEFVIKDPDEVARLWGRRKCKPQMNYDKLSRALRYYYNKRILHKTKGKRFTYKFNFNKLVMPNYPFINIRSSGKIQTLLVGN
To be noted: protein: recombinant; tags: N-terminal GST; dsDNA, one strand shown. The essentials: as §1

A further experiment addresses ETV6 (Homo sapiens, UniProt P41212 1-452). Conditions: protein: recombinant; tags: N-terminal GST; dsDNA, one strand shown. In short, it runs like this: as §1

ELF4, sequence (Q99607 whole entry): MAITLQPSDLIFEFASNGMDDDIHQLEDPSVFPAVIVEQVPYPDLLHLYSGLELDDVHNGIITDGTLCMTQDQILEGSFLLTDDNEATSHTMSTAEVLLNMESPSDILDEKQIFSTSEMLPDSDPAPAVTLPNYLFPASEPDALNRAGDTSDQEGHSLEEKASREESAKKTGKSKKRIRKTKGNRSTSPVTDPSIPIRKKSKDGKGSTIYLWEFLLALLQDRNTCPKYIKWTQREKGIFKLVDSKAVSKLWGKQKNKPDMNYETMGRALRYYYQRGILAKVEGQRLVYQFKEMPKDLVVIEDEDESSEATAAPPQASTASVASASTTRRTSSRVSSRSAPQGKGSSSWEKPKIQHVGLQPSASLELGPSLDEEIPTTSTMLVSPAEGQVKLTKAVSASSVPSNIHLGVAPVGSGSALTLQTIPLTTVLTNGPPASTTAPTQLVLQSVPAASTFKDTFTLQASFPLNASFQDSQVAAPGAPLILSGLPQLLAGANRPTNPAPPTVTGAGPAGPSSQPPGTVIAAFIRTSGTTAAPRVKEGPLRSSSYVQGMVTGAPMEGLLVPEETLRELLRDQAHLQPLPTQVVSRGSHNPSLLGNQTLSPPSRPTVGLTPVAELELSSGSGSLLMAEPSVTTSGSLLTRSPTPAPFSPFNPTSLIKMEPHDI
ETV5, sequence (P41161 whole entry): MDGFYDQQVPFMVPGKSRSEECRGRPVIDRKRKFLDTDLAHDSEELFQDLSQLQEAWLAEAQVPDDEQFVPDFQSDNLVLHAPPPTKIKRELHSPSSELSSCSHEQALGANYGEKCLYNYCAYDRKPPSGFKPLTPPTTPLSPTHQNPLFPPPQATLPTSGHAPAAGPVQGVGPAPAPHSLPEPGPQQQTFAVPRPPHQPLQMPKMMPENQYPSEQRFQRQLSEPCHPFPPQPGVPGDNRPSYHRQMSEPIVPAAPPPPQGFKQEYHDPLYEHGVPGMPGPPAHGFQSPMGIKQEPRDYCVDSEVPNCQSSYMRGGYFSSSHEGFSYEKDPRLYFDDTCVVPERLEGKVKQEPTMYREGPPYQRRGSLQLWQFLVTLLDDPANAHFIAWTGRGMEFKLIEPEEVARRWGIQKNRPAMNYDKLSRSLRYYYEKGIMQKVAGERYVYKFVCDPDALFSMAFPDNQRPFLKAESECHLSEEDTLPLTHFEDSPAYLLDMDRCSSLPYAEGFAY
ETV6, sequence (P41212 whole entry): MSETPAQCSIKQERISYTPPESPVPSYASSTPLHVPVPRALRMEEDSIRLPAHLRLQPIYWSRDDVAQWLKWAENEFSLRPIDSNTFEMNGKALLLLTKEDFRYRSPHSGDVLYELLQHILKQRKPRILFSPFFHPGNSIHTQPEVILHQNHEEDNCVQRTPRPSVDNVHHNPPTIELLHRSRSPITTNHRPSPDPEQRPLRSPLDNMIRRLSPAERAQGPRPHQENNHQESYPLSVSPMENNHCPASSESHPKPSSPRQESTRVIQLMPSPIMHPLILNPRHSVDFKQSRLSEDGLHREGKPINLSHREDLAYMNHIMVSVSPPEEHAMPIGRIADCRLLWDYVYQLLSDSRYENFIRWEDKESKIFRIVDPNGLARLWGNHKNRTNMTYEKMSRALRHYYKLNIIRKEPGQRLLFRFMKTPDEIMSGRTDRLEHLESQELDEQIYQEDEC
HSF1, sequence (Q00613 whole entry): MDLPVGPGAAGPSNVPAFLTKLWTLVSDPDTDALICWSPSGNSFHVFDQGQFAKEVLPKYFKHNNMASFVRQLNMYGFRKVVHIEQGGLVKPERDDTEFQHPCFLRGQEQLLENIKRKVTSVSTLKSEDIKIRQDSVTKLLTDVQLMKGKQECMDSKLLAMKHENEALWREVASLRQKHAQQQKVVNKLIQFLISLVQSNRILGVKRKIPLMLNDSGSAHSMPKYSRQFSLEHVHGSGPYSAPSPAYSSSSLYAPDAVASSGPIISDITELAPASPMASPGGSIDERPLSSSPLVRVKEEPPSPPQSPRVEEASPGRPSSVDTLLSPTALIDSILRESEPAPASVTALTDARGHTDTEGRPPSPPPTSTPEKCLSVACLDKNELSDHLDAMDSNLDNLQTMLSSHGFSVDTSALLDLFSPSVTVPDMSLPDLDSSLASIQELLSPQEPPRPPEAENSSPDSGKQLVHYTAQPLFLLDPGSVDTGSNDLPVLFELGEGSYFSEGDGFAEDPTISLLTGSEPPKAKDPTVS

Regarding AATCTG, the binding signal in the experiment with FEV is 1.41 fold enrichment (6-mer frequency, TF over GST control); in the experiment with ETV5, 1.4 fold enrichment (6-mer frequency, TF over GST control); with HSF1, 2.17 fold enrichment (6-mer frequency, TF over GST control); with SPIC it was 1.52 fold enrichment (6-mer frequency, TF over GST control); with ELF4, 1.57 fold enrichment (6-mer frequency, TF over GST control); with ELK4 it was 1.55 fold enrichment (6-mer frequency, TF over GST control). For the same sequence, the binding signal with ETV2 was 1.45 fold enrichment (6-mer frequency, TF over GST control); in the experiment with ELF3, 1.47 fold enrichment (6-mer frequency, TF over GST control); in the experiment with CRX, 2.75 fold enrichment (6-mer frequency, TF over GST control); in the experiment with ETV1 it was 1.58 fold enrichment (6-mer frequency, TF over GST control); with ERF it was 1.41 fold enrichment (6-mer frequency, TF over GST control); with ETV3L, 1.39 fold enrichment (6-mer frequency, TF over GST control). In addition, the binding signal was 1.52 fold enrichment (6-mer frequency, TF over GST control) in the experiment with ETS2; 1.37 fold enrichment (6-mer frequency, TF over GST control) with SPDEF; 1.46 fold enrichment (6-mer frequency, TF over GST control) in the experiment with ETV7; 1.37 fold enrichment (6-mer frequency, TF over GST control) with ELF5; 1.43 fold enrichment (6-mer frequency, TF over GST control) with ETV3; 1.4 fold enrichment (6-mer frequency, TF over GST control) with ETV6.

(Values after paper PMC7862700, “An all-to-all approach to the identification of sequence-specific readers for epigenetic DNA modifications on cytosine”.)
